{"source": "PubChem BioAssay AID1745850", "about": "(National Center for Advancing Translational Sciences (NCATS), 2022)", "note": "In all, about 2,100 compounds went through this assay and about 260 (12%) were called active. Another 58% or so got no clear call; they are omitted. Calls follow the shape of the dose curve; as a rule, active = well fitted cell-killing curve with a large enough effect; inconclusive = small, poorly fitted or top-dose-only effect, or effect the other way; inactive = flat fitted curve, though single readings scatter. This is one part of the list. A call without a number means that no potency is given here. Potency is read from the fitted curve at half-maximal effect.", "data": [{"experiment": "Viability Counterscreen for Confirmatory qHTS for Inhibitors of ATXN expression; also: nearly all actives have a fitted effect of over 50% in size", "details": "HEK-293 ATXN2-luc cells viability, CellTiter-Fluor, 24 h", "procedure,_shortened": "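Luminescence read-out (SteadyGlo, 5 min) followed a 30 min Gly-Phe-AFC (25 uM final) viability fluorescence read. ATXN2-luciferase reporter cells were exposed 24 h to a dilution series. Medium-only wells served as the 100% inhibition reference.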", "values": [{"smiles": "COc1ccc(O)c(/C=N/NC(=O)CSc2nnc(C)n2-c2ccccc2)c1", "Potency": "inactive"}, {"smiles": "O=C(N/N=C\\c1c(O)ccc2ccccc12)c1ccc(S(=O)(=O)N2CCCCC2)cc1", "Potency": "inactive"}, {"smiles": "CCCCNCCCOc1cccc(Cl)c1Cl", "Potency": "inactive"}, {"smiles": "COc1ccc2nc(C)cc(NCc3cccc(C(F)(F)F)c3)c2c1", "Potency": "22.4 µM (active)"}, {"smiles": "Cc1ccc(/C=C2/SC(=S)N(CCCC(=O)Nc3ccc(O)cc3)C2=O)cc1", "Potency": "28.2 µM (active)"}, {"smiles": "Nc1ccc2c(c1)OC1(CCCC1)O2", "Potency": "inactive"}, {"smiles": "COc1ccc2[nH]c3c(N4CCC(O)(c5cccc(C(F)(F)F)c5)CC4)ncnc3c2c1", "Potency": "3.16 µM (active)"}, {"smiles": "Cc1nc2ccc(NC(=O)c3cccc(S(=O)(=O)N(C)c4ccccc4)c3)cc2s1", "Potency": "3.16 µM (active)"}, {"smiles": "COC(=O)C1=C(C)N(c2ccc(Cl)c(Cl)c2)C(=O)C1", "Potency": "inactive"}, {"smiles": "CCC(=O)OC1(C(C)=O)CCC2C3CCC4=CC(=O)CCC4(C)C3CCC21C", "note": "(centres undefined)", "Potency": "inactive"}, {"smiles": "NC(Cc1ccc(Cl)cc1)c1csc(Nc2nccc(C(F)(F)F)n2)n1", "note": "(centres undefined)", "Potency": "28.2 µM (active)"}, {"smiles": "COc1ccc(N2CCN(c3ccnc4cc(Cl)ccc34)CC2)cc1", "Potency": "inactive"}, {"smiles": "CCCCCn1c(=N)n(CC(O)COc2ccccc2OC)c2ccccc21", "note": "(centres undefined)", "Potency": "3.98 µM (active)"}, {"smiles": "O=C1/C(=C\\c2cc(Cl)c(O)c(Cl)c2)SC(=S)N1Cc1ccccc1", "Potency": "15.8 µM (active)"}, {"smiles": "Cc1sc2cc3c(c(C(=O)c4ccccc4)[n+]2c1C)-c1cccc2cccc-3c12", "Potency": "12.6 µM (active)"}, {"smiles": "O=C(CN1CCN(C(=O)c2ccc(-c3nc4ccccc4s3)o2)CC1)Nc1ccccc1Cl", "Potency": "3.55 µM (active)"}, {"smiles": "COc1ccc(CCCNC(=O)C2Cc3c(-c4cccc(NC(C)=O)c4)ccnc3O2)cc1", "note": "(centres undefined)", "Potency": "inactive"}, {"smiles": "N#Cc1ccc(-c2nc3cc(Cl)ccc3c(=O)n2O)cc1", "Potency": "inactive"}, {"smiles": "Cc1cccc2sc(NNC(=O)c3ccc(S(=O)(=O)N4CC(C)CC(C)C4)cc3)nc12", "note": "(centres undefined)", "Potency": "11.2 µM (active)"}, {"smiles": "Cc1ccc2[nH]c(O)c(N=NC(=O)C3CC3c3ccccc3)c2c1Br", "note": "(centres undefined)", "Potency": "inactive"}, {"smiles": "COc1ccc(-c2cc(NC=O)c3ncc(-c4cccc(C(=O)NCCN(C)C)c4)n3c2)cc1", "Potency": "inactive"}, {"smiles": "COc1cc(C#Cc2c(-c3cncn3C)n(C)c3ccc(-c4cnc(N5CCOCC5)nc4)cc23)cc(OC)c1", "Potency": "inactive"}, {"smiles": "c1cc2c(cc1-c1cnc3n1CCC3)OCCO2", "Potency": "inactive"}, {"smiles": "CC(C)C(=O)Nc1ccc(C(=O)N/N=C/c2cc(Br)cc(Br)c2O)cc1", "Potency": "28.2 µM (active)"}, {"smiles": "Cc1ccc(NC(=O)CNc2cccc(Br)c2)cc1S(=O)(=O)N1CCOCC1", "Potency": "inactive"}, {"smiles": "COC(=O)N/N=C/c1cn(CC(C)COc2ccccc2)c2ccccc12", "note": "(centres undefined)", "Potency": "inactive"}, {"smiles": "CC[C@@H]1C(c2cccc(Cl)c2)=NN(c2ccc(Br)cc2)[C@H]1C(=O)N1CCOC1=O", "Potency": "inactive"}, {"smiles": "COc1ccc(C2CC(c3ccccc3C(F)(F)F)=NN2c2ccc(S(N)(=O)=O)cc2)cc1", "note": "(centres undefined)", "Potency": "inactive"}, {"smiles": "CC1=CC(C)(C)N2C(=O)C3(SCC(=O)N3c3ccc(F)cc3)c3cc(C)cc1c32", "note": "(centres undefined)", "Potency": "inactive"}, {"smiles": "COc1ccc(/C=C/C(=O)c2ccc([N+](=O)[O-])o2)cc1OC", "Potency": "8.91 µM (active)"}, {"smiles": "CCCCC(=O)NNC(=S)NC(=O)c1ccc(C)cc1", "Potency": "inactive"}, {"smiles": "CCn1ccnc1CN1CCCC(C(=O)c2ccc3cc(OC)ccc3c2)C1", "note": "(centres undefined)", "Potency": "inactive"}, {"smiles": "CCc1cc(-c2[nH]ncc2-c2ccc(OC)cc2)c(O)cc1O", "Potency": "inactive"}, {"smiles": "C=CCOC(=O)C1=C[C@@H](c2ccc3c(c2)OCO3)C[C@@H](OCCCCO)O1", "Potency": "inactive"}, {"smiles": "COc1ccc(CCNC(=O)c2cc3c(F)cccc3s2)cc1OC", "Potency": "inactive"}, {"smiles": "O=C(/C=C/NNC(=O)c1ccccc1)c1ccc([N+](=O)[O-])cc1", "Potency": "12.6 µM (active)"}, {"smiles": "COc1ccc(N(C)S(=O)(=O)c2ccc(Cl)c(C(=O)NCCc3ccc(Cl)cc3)c2)cc1", "Potency": "inactive"}, {"smiles": "Cc1ccc(S(=O)(=O)c2c(N)n(CC3CCOC3)c3nc4ccccc4nc23)cc1", "note": "(centres undefined)", "Potency": "inactive"}, {"smiles": "CCOC(=O)/C=C/C(=O)Nc1ccc(Oc2ccccc2)cc1", "Potency": "inactive"}, {"smiles": "CC(C)c1cccc(C(C)C)c1Nc1cn[nH]c1", "Potency": "inactive"}, {"smiles": "Cn1nnnc1Sc1ncnc2scc(-c3ccc[nH]3)c12", "Potency": "12.6 µM (active)"}, {"smiles": "CCCCCC(=O)N/N=C(\\C)c1ccccn1", "Potency": "inactive"}, {"smiles": "O=c1[nH]c(CN2CCN(c3ncccn3)CC2)nc2c(Br)cc(Br)cc12", "Potency": "inactive"}, {"smiles": "COc1ccc(-c2c[n+]3c4n2CCCCC4=C(c2ccc(Br)cc2)C3)cc1", "Potency": "inactive"}, {"smiles": "O=S(=O)(Nc1cccc2cccnc12)c1ccccc1", "Potency": "1.78 µM (active)"}, {"smiles": "CCOc1cc(C=C(C(=O)OC)C(=O)OC)ccc1OCc1ccc([N+](=O)[O-])cc1", "Potency": "28.2 µM (active)"}, {"smiles": "CC(=O)Oc1ccc(C23c4ccccc4C2(OC(C)=O)c2cc(OC(C)=O)ccc23)cc1", "note": "(centres undefined)", "Potency": "28.2 µM (active)"}, {"smiles": "Cc1ccc(-c2cc(C(=O)NCCCN3CCOCC3)no2)cc1", "Potency": "inactive"}, {"smiles": "COC(=O)c1c(C)oc2ccc(N(C(=O)c3ccncc3)S(=O)(=O)c3ccc(C)cc3C)cc12", "Potency": "inactive"}, {"smiles": "O=[N+]([O-])c1c(Nc2ccccn2)cc(Cl)c2nonc12", "Potency": "11.2 µM (active)"}, {"smiles": "O=C(N/N=C/c1ccccc1O)/C(=C/c1ccccc1)CCO", "Potency": "inactive"}, {"smiles": "COc1ccc(N2C3=C(CC4=C2CC(C)(C)CC4=O)C(=O)CC(C)(C)C3)cc1", "Potency": "inactive"}, {"smiles": "COc1ccc2c(c1)CCCN2S(=O)(=O)c1ccc(Cl)cc1", "Potency": "inactive"}, {"smiles": "CCCC(=O)Nc1c(C(=O)OCC)[nH]c2ccccc12", "Potency": "inactive"}, {"smiles": "COCCCNCCCOc1ccc(Cl)cc1C(C)(C)C", "Potency": "35.5 µM (active)"}, {"smiles": "O=[N+]([O-])c1ccc(O)c2ncccc12", "Potency": "11.2 µM (active)"}, {"smiles": "COc1ccc(NC2=NCC(Cc3ccc(Br)cc3)S2)cc1", "note": "(centres undefined)", "Potency": "inactive"}, {"smiles": "CCOC(=O)c1c(NC(=O)COC(=O)CNC(=O)c2ccco2)sc(C)c1C", "Potency": "inactive"}, {"smiles": "Cc1cc(C)c(C)c(OC(=O)c2sc(Cl)nc2C)c1", "Potency": "28.2 µM (active)"}, {"smiles": "COc1ccc(O)c(/C=N/NC(=O)c2ccc(OCc3cccc(Br)c3)cc2)c1", "Potency": "inactive"}, {"smiles": "O=C(CSc1nc2ncc(Cl)cc2[nH]1)Nc1cccc(F)c1", "Potency": "inactive"}, {"smiles": "Cc1cccc(NC(=O)CCC(=O)N/N=C/c2ccc(O)cc2O)c1", "Potency": "inactive"}, {"smiles": "Cc1cc(=O)oc2c1c(C)nn2-c1cccc(Cl)c1", "Potency": "inactive"}, {"smiles": "CCOC(=O)c1c(C)nn(-c2ccc(NC(=O)/C=C/C(=O)O)cc2)c1C", "Potency": "inactive"}, {"smiles": "COC(=O)c1ccc(C(=O)Nc2cc(Cl)ccc2Cl)cc1NC(=O)c1ccc(N(C)C)cc1", "Potency": "inactive"}, {"smiles": "CCc1nc2c(OCc3ccc(Cl)cc3Cl)cccn2c1N(C=O)Cc1ccc(OC)cc1", "Potency": "inactive"}, {"smiles": "Cc1[nH]c(=O)c(C(=O)/C=C/c2ccccc2)c2c1CCCC2", "Potency": "20 µM (active)"}, {"smiles": "O=C(Cn1cnc([N+](=O)[O-])c1)Nc1cc(Oc2ccc(Cl)cc2Cl)cc([N+](=O)[O-])c1", "Potency": "3.16 µM (active)"}, {"smiles": "CSc1sc(C(=O)NN)c2c1C1(CCC2)SCCS1", "Potency": "inactive"}, {"smiles": "Cc1ccc2nc(-c3ccccn3)c(NC3CCCC3)n2c1", "Potency": "inactive"}, {"smiles": "Nc1cccc2nc3ccccc3cc12", "Potency": "inactive"}, {"smiles": "COc1ccc(CCNC2=C(Cl)C(=O)N(Cc3ccccc3)C2=O)cc1OC", "Potency": "inactive"}, {"smiles": "O=C(CSCC(=O)Nc1ccccc1)N/N=C/c1c(O)ccc2ccccc12", "Potency": "inactive"}, {"smiles": "Cc1sc2nc(CN3CCCC3)nc(N3CCC(C(N)=O)CC3)c2c1C", "Potency": "inactive"}, {"smiles": "Cc1ccccc1SCC(=O)N1CCN(c2ccc(C(F)(F)F)cn2)CC1", "Potency": "inactive"}, {"smiles": "O=[N+]([O-])c1ccccc1S(=O)(=O)Nc1cccc2cccnc12", "Potency": "17.8 µM (active)"}, {"smiles": "CC(C)C(=O)NC(c1cccc([N+](=O)[O-])c1)c1ccc2cccnc2c1O", "note": "(centres undefined)", "Potency": "7.94 µM (active)"}, {"smiles": "O=C1CN(C(=O)c2c(F)cccc2F)C(c2ccc(F)cc2)c2cc(Br)ccc2N1", "note": "(centres undefined)", "Potency": "inactive"}, {"smiles": "C/C(=N\\NC(=O)C(C)n1nc(C)c([N+](=O)[O-])c1C)c1ccccc1O", "note": "(centres undefined)", "Potency": "inactive"}, {"smiles": "Cc1ccc2nc(NNC(=O)c3ccc(S(=O)(=O)N4CCc5ccccc5C4)cc3)sc2c1", "Potency": "10 µM (active)"}, {"smiles": "O=C(NN=Cc1ccc(O)cc1O)c1ccccc1NS(=O)(=O)c1cccs1", "Potency": "inactive"}, {"smiles": "COc1ccc(OC)c(C(=O)/C=C/c2ccccc2C(F)(F)F)c1", "Potency": "inactive"}, {"smiles": "COc1cc(OC)cc(-c2cc3nc(C)c(CCC(=O)O)c(C)n3n2)c1", "Potency": "inactive"}, {"smiles": "CCCCC(=O)NC(c1ccc(Cl)cc1Cl)c1ccc2cccnc2c1O", "note": "(centres undefined)", "Potency": "inactive"}, {"smiles": "CCN(CC)CCNC(=O)c1ccc(NC(=O)Cc2cccc3ccccc23)cc1", "Potency": "inactive"}, {"smiles": "CN(CC(=O)Nc1cccc(F)c1)CC(=O)Nc1cccc2ccccc12", "Potency": "inactive"}, {"smiles": "NC1=NC[C@H](Cc2ccccc2)N1CCCCC1CCCCC1", "Potency": "inactive"}, {"smiles": "O=C(CSc1ccc2ccccc2c1)Nc1nc2ccccc2[nH]1", "Potency": "inactive"}, {"smiles": "CC(C)[C@@H]1CC[C@@H](C)C[C@H]1OC(=O)C[n+]1cc(-c2ccc(Cl)cc2)n2c1CCCCC2", "Potency": "22.4 µM (active)"}, {"smiles": "CCN1CC2=C(OC(N)=C(C#N)C2c2cccs2)/C(=C\\c2cccs2)C1", "note": "(centres undefined)", "Potency": "inactive"}, {"smiles": "CCOC(=O)C(CC)(CC)C(=O)/C=C/c1ccc(OC)cc1", "Potency": "inactive"}, {"smiles": "NS(=O)(=O)c1ccc(N2N=C(c3ccccc3)CC2c2ccc(F)cc2)cc1", "note": "(centres undefined)", "Potency": "inactive"}, {"smiles": "CSc1sc(-c2nnc(SCC(=O)Nc3ccc(Cl)cc3)n2C)c2c1C=CCC2", "Potency": "inactive"}, {"smiles": "c1ccc(Cn2c(-c3ccccc3)c[n+]3c2SCCC3)cc1", "Potency": "inactive"}, {"smiles": "CC1CC2(C)Oc3ccccc3CC2C(C)C1CNCCCN(C)C", "note": "(centres undefined)", "Potency": "25.1 µM (active)"}, {"smiles": "Cc1cccc(/C=N/NC(=O)c2c(-c3ccccc3)noc2C)c1O", "Potency": "inactive"}, {"smiles": "CCOC(=O)c1cnc(-n2nc(C)cc2C)nc1NC1CCCC1", "Potency": "inactive"}, {"smiles": "CCC1=C(OC(=O)N(CC)CC)N2C(=O)OC(=NCCc3c[nH]c4ccccc34)[C@]2(Cc2ccccc2)[C@H]2C1=CC[C@H]1C(=O)N(c3ccccc3)C(=O)[C@H]12", "Potency": "inactive"}, {"smiles": "Cc1ccc(/C=C2\\SC(=S)N(CCCC(=O)Nc3cccnc3)C2=O)cc1", "Potency": "31.6 µM (active)"}]}]}
